What follows are sequences tested on VDR:RXRa (NR concentration 270 nM, RXRa partner concentration 90 nM) (assay: PBM binding z-score (relative to random genomic background probes); higher = stronger binding; sequences stand for … in GC…GCGATTGACAGCGTAGAATGAAGG).
Experimental: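 Protein-binding microarray (Agilent 4x180K custom design, double-stranded 60-nt probes: 5' GC cap, 34-nt variable region, 24-nt constant primer region; full probe sequence given). Purified or IVT nuclear receptor:RXRα heterodimers (3:1 NR:RXRα, mostly 270:90 nM) or homodimers were incubated for 1 h in PBS with 2% milk and no ligand, then detected with Alexa488 antibodies. Fluorescence from o1-orientation probes (~5 replicates averaged) was converted to z-scores against 500 random hg19 background probes. Variable regions are seed direct-repeat (DR0–DR5) sites, all their single-nucleotide variants and half-site ablations.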
With TCGAATAGGTTAGTCGGGGCATTCAGCCAACATA the PBM binding z-score was 3.04.
Work on CCGAGTAGGTTATGGCGCATTCAGGCAACGGTGA yielded a PBM binding z-score of -0.266.
In the case of TTACCAAGGTGAAAGGTCGTTCATGCACGCCTTG, the PBM binding z-score is reported as 3.53.
With CGTCCAAGGTCAATGCTAGGTAAGTGAAAGCATT the PBM binding z-score was 3.62.
With CCGACTGGGGCAGAAAGGTTACCTTACCATCCGG the PBM binding z-score was 0.875.
ATCTCTAGGTAAGACTCAGTTCAGTGTAGAACGC was tested, and the PBM binding z-score was 1.02.
Sequence AGTCAAAGTTCATCTAGATAACGTAAGATATGCT has a PBM binding z-score of 4.66.
TAGCCTTGGTCATGCGGGCCAGTATAGTGTCGGC gave a PBM binding z-score of -0.724.
With CCGAGTAGGTTATGAGGCATTCAGGCAACGGTGA the PBM binding z-score was -0.286.
GTTGCTAGGTCAACTGATGGTCAGCTAAAGCTCG was tested, and the PBM binding z-score was 2.05.
CCTTACGGGTCCAGGTTATAGCACGGGTGGTACG showed a PBM binding z-score of -0.152.
CAAACTAGGTGACCGGAAGGTCAAAGTCCGCATG gave a PBM binding z-score of 4.
CGAACGAGGGCAAGAGTTGATAGCAAATGCCGAT was tested, and the PBM binding z-score was 0.703.
GTAACAAGGTGAATAGGTCGTTGATGAGTAGGCG showed a PBM binding z-score of 1.22.
TAGCCTAGGTCATGGCCCAGTATACCACGCGAAC was tested, and the PBM binding z-score was 2.25.
GATACAGGGTCAGCTAGAGGCCACAGTATGGAAA showed a PBM binding z-score of 3.76.
GCTACAGGGTCAGCTAGAGGCCAGAGTATGGAAA gave a PBM binding z-score of 3.35.
AGAATGAGGTTATACGTATATCAGGGAAGAAAGT was tested, and the PBM binding z-score was 1.69.
ATCGAAAGGTCCAGGTGAGTATAGAGAAAGGGAA was tested, and the PBM binding z-score was 0.18.
With CCTACTGGGCCATTCAGACGTCATTGATCATATG the PBM binding z-score was -0.521.
In the case of TATACAGGGTCAAAGGCCGGAGTACGAATGTCGA, the PBM binding z-score is reported as 4.5.
In the case of TAGCGTAGGTCAGATCGGGCCAGTATACGCTATA, the PBM binding z-score is reported as 0.856.
ACTAGTTGGTCAGCTGAGCTCACACACAATTCGG was tested, and the PBM binding z-score was -0.299.
In the case of ACTAGCAGGCCAAGTTTGGATCACTCAAACAAAG, the PBM binding z-score is reported as -0.621.
For TCGAGTAGGTTCGGGGCATTCAGAATGGCGTCGA, the PBM binding z-score was 0.124.
AGAATGAGGTTATTAAGCTCAGGGAATTGCGGTC gave a PBM binding z-score of 1.38.
AGAATGAAGTTATTAAGATCAGGGAATTGCGGTC showed a PBM binding z-score of -0.316.
TCTAGCAGGCCAGAGAGTCACTCAAGAGGTACGG gave a PBM binding z-score of -0.279.
Work on TCTAGCAGGACAGAGGGTCACTCAAGAGGTACGG yielded a PBM binding z-score of 1.39.
CGAACTAGGTCAGCACAGGACAGTGAAGGATGAT gave a PBM binding z-score of 0.981.
In the case of TCTTGTCGATCAATAGAGGTTAAGAAAGTGCGCT, the PBM binding z-score is reported as 1.86.
Work on CCTACTGCGCCAAAAAGGTCATTGATGCCGATAA yielded a PBM binding z-score of 4.94.
CGTCAAAGTTCAACTAAGGTAACGTTAAGCACGC was tested, and the PBM binding z-score was 4.69.
Sequence TTACCAAGGTGAGCTGAGGTCCTTGATCCAACTC has a PBM binding z-score of 0.464.
Sequence CGAACTAGGGCATTGACAGGACAGTGAATAGTAA has a PBM binding z-score of -0.141.
TCTTGTAGATCAACAGGAGGTTAAAAAAGATCGA gave a PBM binding z-score of 0.744.
Sequence TCATATAGGTAAACAGGTGACAGTCCGTAAGTTA has a PBM binding z-score of 0.94.
In the case of TCATATAGGTAAACAGGTAAAAGTCCGTAAGTTA, the PBM binding z-score is reported as 1.29.
TTACCAAGGTGAAGGTCGTTGGTCCCTCTGTAGA showed a PBM binding z-score of 0.994.
In the case of TCTAGTAGGTTACCAATGGGGCATTCAGCTTTCT, the PBM binding z-score is reported as 0.81.

From the supplement of paper PMC6555819
